Source: PubChem (National Center for Advancing Translational Sciences (NCATS))
HT1080-NT tox: kills 2HG-producing HT-1080-NT fibrosarcoma cells; HT-1080-NT fibrosarcoma viability, CellTiter-Glo ATP luminescence, 48 h; Potency, µM (series often up to 46.1 µM), most hits filed as cytotoxic; 360,000 tested, 1.6% active; AID 686970;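 further: NT is the 2HG producing partner of a matched IDH1 knockdown line; nearly all actives have a fitted effect of over 55% in size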
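Luminescent CellTiter-Glo readout after 48 hours of compound exposure at 37 degrees C defined viability of HT-1080-NT cells. Activity was normalized to DMSO wells and cell-free media wells; concentration-response curves were fitted and assigned curve classes.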
DT40 TDP1 no CPT: qHTS for Inhibitors of human tyrosyl-DNA phosphodiesterase 1 (TDP1): qHTS in cells in absence of CPT; DT40 Tdp1-/- hTDP1 cells, no CPT, ATP luminescence, 48 h; Potency, µM (doses to about 46.2 µM), usual class: inhibitors; 420,000 tested, 15% active; further: nearly all actives have a fitted effect of over 55% in size
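Readout: luminescence from CellTiter-Glo after 30 min in the dark at RT. Cells: DT40 Tdp1-/- with stable hTDP1, 400/well. Exposure: compounds alone, ≥48 hr, 37 °C.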
HT1080 IDH1KD tx: HT-1080 IDH1 knockdown cell toxicity (counter line); Potency, µM (doses to about 46.1 µM), most hits filed as cytotoxic; 360,000 tested, 2% active; HT-1080 IDH1 knockdown viability, ATP luminescence, 48 h
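HT-1080-IDH1KD cells (IDH1 knocked down), 750/well in RPMI with 5% FBS, treated with compound 48 h at 37 degrees C. Viability by CellTiter-Glo luminescence, normalised to DMSO and no-cell wells; concentration-response curves classed.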
TDP1 cell CPT: growth inhibition of DT40 Tdp1-/-;hTDP1 cells with camptothecin (screen for TDP1 inhibitors); chicken DT40 Tdp1-/-;hTDP1 cells + 20 nM CPT, ATP luminescence, 48 h; Potency, µM (series often up to 46.2 µM), usual class: inhibitors; 420,000 tested, 12% active; AID 686979; further: nearly all actives have a fitted effect of over 55% in size
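Chicken DT40 Tdp1-/- cells complemented with human TDP1, 400 cells/well, exposed to compounds plus 20 nM camptothecin for at least 48 h at 37 C; viability read as ATP content by CellTiter-Glo luminescence.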
IL-1B inflam inh: inhibitors of inflammasome signaling (IL-1 beta secretion); 360,000 tested, 4.7% active; THP-1 LPS/ATP IL-1B secretion, AlphaLISA, 16 h; hits give low values; activity change, % at 57.5 µM; in the data active means activity change below about -50%; inconclusive means mostly about -30% to -49%
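Secreted IL-1B measured by AlphaLISA bead assay after 16 h compound exposure of THP-1 cells; compounds (final up to 57.5 uM) added 1 h before LPS (250 ng/mL) and ATP (1.25 mM) stimulation; lower signal means less secretion.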
A number is an active result. Shown are actives, neighbours in structure and some others; about 19% of the full set was active somewhere. Unless noted, the call rests on the fitted dose curve; in most records, active means well fitted curve in the direction sought with a large enough effect; inconclusive means small, poorly fitted or top-dose-only effect, or another doubt; inactive means no such curve, though single readings can be large; an effect the other way counts as inactive or inconclusive.

`Cc1cc2ccccc2n1-c1ccc(C(=O)N2CCC(C(=O)NCc3ccc(F)cc3)CC2)s1` gave DT40 TDP1 no CPT 16µM and TDP1 cell CPT 21µM.
`O=[N+]([O-])c1ccc(/C=N\N2CCN(c3ccc(Cl)cc3)CC2)cc1` gave HT1080-NT tox inactive, DT40 TDP1 no CPT inactive, HT1080 IDH1KD tx inactive, TDP1 cell CPT inactive and IL-1B inflam inh inactive.
O=c1[nH]c(CSc2nnc(Nc3ccccc3)s2)nc2ccccc12 was read as HT1080-NT tox inactive, DT40 TDP1 no CPT inactive, HT1080 IDH1KD tx inactive, TDP1 cell CPT inactive and IL-1B inflam inh inactive.
CCOC(=O)N1CCN(C(=O)c2ccc3c(c2)NC(=O)C(N2CCOCC2)S3)CC1 (centres undefined) was read as HT1080-NT tox inactive, DT40 TDP1 no CPT inactive, HT1080 IDH1KD tx inactive, TDP1 cell CPT inactive and IL-1B inflam inh inactive.
`CC(=O)Nc1c(-c2cc(=O)oc3cc(C)ccc23)oc2ccccc12` gave HT1080-NT tox inactive, DT40 TDP1 no CPT inconclusive, HT1080 IDH1KD tx inactive, TDP1 cell CPT inconclusive and IL-1B inflam inh inactive.
Screening N#Cc1c(NC(=O)CSc2ncn[nH]2)sc2c1CCCC2 returned HT1080-NT tox inactive, DT40 TDP1 no CPT inconclusive, HT1080 IDH1KD tx inactive, TDP1 cell CPT inconclusive and IL-1B inflam inh inactive.
CCCN(CC(=O)Nc1cc(Cl)cc(Cl)c1)CC(=O)Nc1ccc(F)c(F)c1F was read as HT1080-NT tox inconclusive, DT40 TDP1 no CPT 23µM, HT1080 IDH1KD tx inconclusive, TDP1 cell CPT inconclusive and IL-1B inflam inh -97.
Screening CC(=O)c1ccc(NC(=O)Cn2ncc3c4ccccc4n(Cc4ccccc4)c3c2=O)cc1 returned DT40 TDP1 no CPT inactive and TDP1 cell CPT inactive.
For CC(=O)N(C)c1ccc(NC(=O)c2cnn(C)c2)cc1 the results were HT1080-NT tox inactive, DT40 TDP1 no CPT inactive, HT1080 IDH1KD tx inactive, TDP1 cell CPT inactive and IL-1B inflam inh inactive.
For COc1cccc(-c2ccccc2C2=CC(=O)CC(C)(C)C2=O)c1 the results were HT1080-NT tox inactive, DT40 TDP1 no CPT inconclusive, HT1080 IDH1KD tx inactive, TDP1 cell CPT inactive and IL-1B inflam inh inactive.
COc1cccc(CN(C(=O)c2ccccc2Cl)C2CCS(=O)(=O)C2)c1 (centres undefined) was read as HT1080-NT tox inactive, DT40 TDP1 no CPT inactive, HT1080 IDH1KD tx inactive, TDP1 cell CPT inactive and IL-1B inflam inh inactive.
CC(=O)Nc1ccc(S(=O)(=O)NCCSCc2ccc(Cl)cc2Cl)cc1 was read as HT1080-NT tox inactive, DT40 TDP1 no CPT 18µM, HT1080 IDH1KD tx inconclusive, TDP1 cell CPT inconclusive and IL-1B inflam inh -56.
Screening O=C(/C=C/c1cccs1)Nc1ccncc1 returned HT1080-NT tox inactive, DT40 TDP1 no CPT inconclusive, HT1080 IDH1KD tx inactive, TDP1 cell CPT inactive and IL-1B inflam inh inconclusive.
`Cc1ccc2c(CN(C)Cc3ccccc3)cc(=O)oc2c1C` gave HT1080-NT tox inconclusive, DT40 TDP1 no CPT 14.6µM, HT1080 IDH1KD tx inconclusive, TDP1 cell CPT inactive and IL-1B inflam inh inactive.
For Nc1ccccc1C(=O)NNC1=C(C(=O)C(F)(F)F)CCC1 the results were HT1080-NT tox inactive, DT40 TDP1 no CPT 4.11µM, HT1080 IDH1KD tx inconclusive, TDP1 cell CPT 4.11µM and IL-1B inflam inh inactive.
`CCCCN(CC)CCCNC(=O)c1sc2nc(C)cc(C)c2c1-n1cccc1` gave DT40 TDP1 no CPT 18µM and TDP1 cell CPT inconclusive.
`C[C@H](CO)N1C[C@H](C)[C@@H](CN(C)C(=O)Nc2ccc(C(F)(F)F)cc2)Oc2c(NC(=O)CCC(F)(F)F)cccc2C1=O` gave HT1080-NT tox inactive, DT40 TDP1 no CPT inconclusive, HT1080 IDH1KD tx inactive, TDP1 cell CPT inconclusive and IL-1B inflam inh -66.
Cc1ccccc1CN1CCc2nc(N3CCN(c4ncccn4)CC3)ncc2C1 was read as DT40 TDP1 no CPT 21µM and TDP1 cell CPT inconclusive.
Cc1ccc(OCC(=O)Nc2nnc(SCc3cc(=O)n4cc(C)ccc4n3)s2)cc1 was read as DT40 TDP1 no CPT inactive and TDP1 cell CPT inactive.
Cc1cccnc1CNC(=O)C1(C)CCCN1CC(C)C (centres undefined) was read as HT1080-NT tox inactive, DT40 TDP1 no CPT 14.6µM, HT1080 IDH1KD tx inactive, TDP1 cell CPT 14.6µM and IL-1B inflam inh inactive.
Screening O=[N+]([O-])c1cc(C=Nc2ccc3ccccc3c2)ccc1Br returned HT1080-NT tox inactive, DT40 TDP1 no CPT 2.9µM, HT1080 IDH1KD tx inactive, TDP1 cell CPT 2.6µM and IL-1B inflam inh inactive.
Screening O=C(Nc1ncc(Cc2cccc(Cl)c2)s1)C1=NCCN1 returned HT1080-NT tox 20µM, DT40 TDP1 no CPT inconclusive, HT1080 IDH1KD tx inactive, TDP1 cell CPT 16.4µM and IL-1B inflam inh inactive.
For COc1ccc(C)c2sc(=NC(=O)c3ccc(C(C)=O)cc3)n(C)c12 the results were HT1080-NT tox inactive, DT40 TDP1 no CPT inconclusive, HT1080 IDH1KD tx inactive, TDP1 cell CPT 14.6µM and IL-1B inflam inh inactive.
Screening COc1ccccc1C(=O)Nc1ccccc1SC(=O)c1ccccc1OC returned HT1080-NT tox 18µM, DT40 TDP1 no CPT 2.6µM, HT1080 IDH1KD tx inconclusive, TDP1 cell CPT 2.6µM and IL-1B inflam inh inactive.
For CCC1(c2ccccc2)SC(N)=NC1=O (centres undefined) the results were HT1080-NT tox inactive, DT40 TDP1 no CPT inactive, HT1080 IDH1KD tx inactive, TDP1 cell CPT inactive and IL-1B inflam inh inactive.
`Cc1ccn2cc(CC(=O)O)nc2c1` gave HT1080-NT tox inactive, DT40 TDP1 no CPT inactive, HT1080 IDH1KD tx inactive, TDP1 cell CPT inactive and IL-1B inflam inh inactive.
CCOC(=O)N1CCN(c2nc(CN3CCCCC3CCO)nc3c(C)cccc23)CC1 (centres undefined) was read as DT40 TDP1 no CPT inactive and TDP1 cell CPT inactive.
Cc1ccc2cc(C#N)c(N3CCCN(C(=O)C4CCCO4)CC3)nc2c1 (centres undefined) was read as HT1080-NT tox inactive, DT40 TDP1 no CPT inactive, HT1080 IDH1KD tx inactive, TDP1 cell CPT inactive and IL-1B inflam inh inactive.
CS(=O)(=O)N1CCC2(CCN(Cc3nccs3)CC2)CC1 was read as DT40 TDP1 no CPT inactive and TDP1 cell CPT inactive.
Screening O=[N+]([O-])c1ccc2nc(N3CCCC3)sc2c1 returned HT1080-NT tox inactive, DT40 TDP1 no CPT 18µM, HT1080 IDH1KD tx inactive, TDP1 cell CPT inconclusive and IL-1B inflam inh inactive.
Cc1cc(=O)c(C(=O)Nc2ccc(N3CCOCC3)cc2N2CCOCC2)nn1-c1ccccc1Cl was read as HT1080-NT tox inactive, DT40 TDP1 no CPT inconclusive, HT1080 IDH1KD tx inactive, TDP1 cell CPT inactive and IL-1B inflam inh inactive.
